High-throughput results from PubChem BioAssay.
KB-3-1 tox: kills parental KB-3-1 adenocarcinoma cells; KB-3-1 viability, CellTiter-Glo ATP luminescence, 72 h; Potency, µM (series often up to 46.1 µM), most hits filed as cytotoxic; 1.4% of 400,000 active; AID 1347075; further: potency means the concentration at half of the fitted maximal effect; on the % scale 0 is the no-effect control and ±100 the full control effect; nearly all actives have a fitted effect of over 60% in size
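Parental KB-3-1 adenocarcinoma cells in phenol-red-free DMEM with 10% FBS were pin-treated with compounds at several concentrations, incubated 72 h at 37 °C, and viability read by CellTiter-Glo luminescence; concentration-effect curves were fitted after normalization.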
D3 antag: antagonists of human D3 dopamine receptor; D3R cells, DiscoveRx beta-arrestin luminescence, antagonist mode; active compounds read low; max response, negative = inhibition, %; 2.5% of 360,000 active; AID 652054; in the data active means max response below about -50%; inconclusive means no clear call, values can overlap the other calls; further: on the % scale 0 is the no-effect control and ±100 the full control effect
Target sequence (P35462 whole entry, looked up): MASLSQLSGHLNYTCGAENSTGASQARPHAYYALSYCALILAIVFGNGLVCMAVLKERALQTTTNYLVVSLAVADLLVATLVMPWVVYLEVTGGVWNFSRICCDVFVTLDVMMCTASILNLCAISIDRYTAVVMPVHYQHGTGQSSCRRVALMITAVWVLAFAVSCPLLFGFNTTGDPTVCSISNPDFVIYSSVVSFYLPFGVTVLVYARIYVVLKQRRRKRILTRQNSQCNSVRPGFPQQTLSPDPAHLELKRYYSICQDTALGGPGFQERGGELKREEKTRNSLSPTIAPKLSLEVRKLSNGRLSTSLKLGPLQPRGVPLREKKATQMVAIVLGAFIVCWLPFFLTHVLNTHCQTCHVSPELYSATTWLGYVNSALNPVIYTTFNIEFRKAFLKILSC
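Cells plated overnight at 1500 cells/well, then exposed to library compounds with dopamine controls for 90 minutes at 37 degrees C. DiscoveRx reagent added for 30–60 minutes at room temperature; luminescence read, quantitative HTS format.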
MCF10A rerep: induces DNA re-replication in MCF 10a normal breast cells; MCF 10A DNA re-replication, Hoechst nuclear intensity, 48 h; Potency, µM (series often up to 46.1 µM), for the others: top-dose activity, positive = re-replication, hits mostly activators; 2.9% of 350,000 active; further: potency means the concentration at half of the fitted maximal effect; % of control where 0% means no effect; nearly all actives have a fitted effect of over 50% in size
DRD3 agonist: D3 dopamine receptor (human) agonism; D3R DiscoveRx beta-arrestin cells, luminescence, 90 min; max activation, %; 0.58% of 410,000 active; in the data active means max activation above about 30%; further: 0% is about no effect
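Cells at 1500/well, incubated overnight, then treated with pinned compounds (dopamine as control) for 90 min at 37 degrees C. DiscoveRx reagent added for 30 - 60 minutes at room temperature; luminescence read.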
KB-V1 cytotox: KB-V1 MDR subline cytotoxicity; Potency, µM (series often up to 46.1 µM), actives largely listed as cytotoxic; 3.4% of 400,000 active; KB-V1 MDR cells viability, CellTiter-Glo, 72 h; further: potency means the concentration at half of the fitted maximal effect; on the % scale 0 is the no-effect control and ±100 the full control effect; nearly all actives have a fitted effect of over 60% in size
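Readout: CellTiter-Glo luminescence, 10 min after addition. Cells: KB-V1 MDR subline, 72 h at 37 degrees C with compound. Analysis: corrected, normalized data fitted to concentration-effect curves.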
SW480 rereplic: induces DNA re-replication in SW480 colon adenocarcinoma cells; SW480 DNA re-replication, Hoechst DNA content imaging, 48 h; 1.8% of 340,000 active; Potency, µM (highest dose often 46.1 µM), inactives show top-dose re-replication activation, hits mostly activators; AID 624297; further: potency means the concentration at half of the fitted maximal effect; % of control where 0% means no effect; nearly all actives have a fitted effect of over 55% in size
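SW480 cells exposed to compounds for 48 hr at 37 C, 5% CO2, then Hoechst-stained 40 min. Nuclear DNA content imaged by fluorescence scanning (405 nm excitation, 500-530 nm emission); re-replication scored as increased high-intensity nuclei.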
* = called active by the depositor; i = inactive; u = inconclusive; x = no result given. The list is not random: actives were taken first. Their share in the collection is about 8.9%. Unless noted, the call rests on the fitted dose curve; in most records, active means well fitted curve in the direction sought with a large enough effect; inconclusive means small, poorly fitted or top-dose-only effect, or another doubt; inactive means no such curve, though single readings can be large; an effect the other way counts as inactive or inconclusive.

SMILES	KB-3-1 tox	D3 antag	MCF10A rerep	DRD3 agonist	KB-V1 cytotox	SW480 rereplic
O=C(CN1C(=O)CCC1=O)Nc1nc(-c2ccc3ccccc3c2)cs1	i	13	1.5µM*	2	i	-38%
O=C(Nc1ccc2nc(SCC(=O)N3CCCC3)sc2c1)c1cccc(F)c1	x	x	x	-12	x	x
CCOc1ccc(C(=O)Nc2ccc(NC(=O)c3ccccc3)cc2)cc1Br	i	-10	1%	0	i	-38%
CCCOc1cccc(C(=O)Nc2ccc(-c3nc4ccccc4s3)c(Cl)c2)c1	x	x	x	10	x	x
NS(=O)(=O)c1ccc(NC(=O)CSc2n[nH]c(=O)n2Cc2ccccc2)cc1	i	5	-4%	5	i	-1%
C=C1[C@@H](O)[C@@H]2O[C@]3(CC[C@H](/C=C/[C@@H](C)[C@@H]4CC(C)=CC5(O[C@H](C[C@@](C)(O)C(=O)OC)CC[C@H]5O)O4)O3)CC[C@H]2O[C@@H]1[C@@H](O)C[C@H](C)[C@H]1OC2(CCCCO2)CC[C@H]1C (some centres not stated)	u	-17	u	-4	18µM*	u
COCC(C)NC(=O)c1cccc([N+](=O)[O-])c1 (configuration not stated)	i	9	-8%	-5	i	-16%
CC1=CC(C)(C)N(S(=O)(=O)c2ccc(C)cc2)c2ccccc21	16µM*	-26	0%	-9	u	6%
O=C1c2cccc3cc([N+](=O)[O-])cc(c23)C(=O)N1/N=C/c1ccc(O)cc1O	i	-5	18%	1	i	13µM*
CN(c1cccc(NC(=O)CN(c2ccc(F)cc2)S(C)(=O)=O)c1)S(C)(=O)=O	i	-30	-1%	5	i	1%
COc1ccc(-c2c(C#N)c(SCC(=O)Nc3ccc(Br)cc3)nc(C)c2C(=O)Nc2ccccc2)cc1	i	x	x	-6	i	x
COc1ccc(C2/C(=C(/O)c3ccccc3)C(=O)C(=O)N2CCN2CCOCC2)c(OC)c1 (configuration not stated)	i	-57*	3%	0	i	-1%
O=C1/C(=C/c2ccc(N3CCOCC3)o2)SC(=Nc2ccccc2)N1CCc1c[nH]c2ccccc12	u	-69*	u	-9	u	u
O=C(O)c1cc(O)ccc1N=Nc1ccccc1	i	-21	23µM*	-3	i	u
CC1=C(c2ccc(C(C)C)cc2)S(=O)(=O)NC1=NCc1ccc(OC(C)C)cc1	x	x	x	1	x	x
COc1ccc(Cl)cc1NC(=O)CSc1nc2sccc2c(=O)[nH]1	i	6	21µM*	8	i	-5%
O=C(Nc1ccccc1N1CCCC1)c1cc(=O)[nH]c2ccccc12	i	7	-3%	-8	u	-8%
O=c1[nH]c2ccccc2c(O)c1-[n+]1ccccc1	i	-18	u	32*	u	-15%
COc1ccc(C(=O)Nc2ccccc2C(=O)NCc2cccnc2)cc1	x	-3	4%	7	x	u
CCOc1ccc2c(c1)-c1c(ssc1=S)C(C)(C)N2C	u	-52*	u	0	u	0%
Cc1ccc(C(=O)NCCn2c(N)c(C#N)c3nc4ccccc4nc32)cc1	u	77	u	0	i	21µM*
CC(C)(C)N(NC(=O)c1ccccc1)C(=O)c1ccc(C(=O)N(NC(=O)c2ccccc2)C(C)(C)C)cc1	i	1	0%	6	i	-80%
COc1ccc(C2=NN(C(=O)c3cccs3)C(c3ccccc3O)C2)cc1 (configuration not stated)	i	-20	21µM*	-1	i	24%
O=C(CCN1CCCC1)Nc1ccc(Br)cc1	i	-2	-3%	-3	i	-3%
c1csc(-c2cc(N3CCCCC3)c3ccccc3n2)c1	i	34	21µM*	2	i	17%
SMILES	KB-3-1 tox	D3 antag	MCF10A rerep	DRD3 agonist	KB-V1 cytotox	SW480 rereplic
CC(C)COc1ccccc1C1CC(=O)Nc2cc3c(cc21)OCO3 (configuration not stated)	6.5µM*	x	x	-2	u	x
NCCCn1cnc2ccccc21	i	5	0.58µM*	22	u	-4%
COc1cc2c(cc1[N+](=O)[O-])-c1ccc([N+](=O)[O-])cc1C2=NNC(N)=S	i	13	x	8	u	x
O=[N+]([O-])c1cc(C(F)(F)F)ccc1Sc1ccc2ccccc2n1	i	u	5%	-14	u	-1%
Cc1ccccc1S(=O)(=O)Cc1ccc(C(=O)NCCCN2CCN(C)CC2)o1	i	5	0%	0	i	0%
CC(CN1CCC(O)CC1)c1ccccc1 (configuration not stated)	i	-26	-3%	-9	i	10%
O=C(NCc1ccccc1)c1ccc(CS(=O)(=O)c2c(Cl)cccc2Cl)o1	i	x	x	-9	i	x
C=CC[C@H](CC(=O)N(CCO)Cc1ccccc1)C(=O)N[C@@H](C)COC(=O)[C@H](CC=C)CC(=O)OC(C)(C)C	i	17	16%	43*	i	2%
CCOc1ccc(N(CC)C(=O)CCNC(=O)Cn2ccc3ccccc3c2=O)cc1	i	9	0%	-1	23µM*	-1%
CN(C)CCCNC(=S)N1CCC(C(=O)c2ccc(Cl)cc2)CC1	i	4	x	2	i	x
O=[N+]([O-])c1cccc(N=Nc2ccc(O)cc2O)c1	u	u	u	-3	i	13µM*
COc1ccc(NCc2cccn2-c2nnc(N3CCCCC3)s2)cc1OC	i	x	x	6	i	x
CC1CCCN(CCCNC(=O)c2nn(C)c3c2CSc2ccccc2-3)C1 (configuration not stated)	i	-66*	6%	-17	i	0%
Cc1ccc(C)c(CN2C(=O)c3ccccc3Sc3ccc(C(=O)NC4CCCC4)cc32)c1	x	x	x	10	x	x
C=C(C)C1CC=C(C)/C(=N\NC(=S)Nc2ccc(C)cc2)C1 (configuration not stated)	u	-17	u	-24	16µM*	u
COc1ccc(C(=O)Nc2ccc(S(=O)(=O)N3CCOCC3)cc2)cc1[N+](=O)[O-]	i	-12	4.6µM*	1	u	-14%
COc1ccc2[nH]c3nc(SCC(=O)Nc4cccc(NC(C)=O)c4)nnc3c2c1	i	1	21µM*	1	u	-35%
CNC(=S)N1N=C(c2ccc(C)cc2)CC1c1ccc(Br)cc1 (configuration not stated)	i	11	8%	-10	15µM*	12%
COc1ccc(C(=O)Nc2ccc(N3CCOCC3)cc2)cc1OC	u	11	13%	-12	16µM*	-3%
